# Assay results taken from PubChem BioAssay (Tox21).
# A number with no mark means an inactive call. Calls come from the whole dose curve; as a rule, active = well fitted inhibition curve with a large enough effect in the repeat runs (not every such curve was filed as active); inconclusive = weak or mixed curves; inactive = flat fitted curve, though single readings scatter.
# Target: Thyrotropin-releasing hormone receptor (Homo sapiens) (UniProt P34981)
# Experiment: qHTS assay to identify small molecule antagonists of the thyrotropin-releasing hormone receptor (TRHR) signaling pathway (AID 1346877)
# Settings: TRHR-HEK293, TRH-induced calcium fluorescence, antagonist mode; series mostly up to 51.3 µM; activity, negative = inhibition: at the top concentration
# From the text: National Center for Advancing Translational Sciences [NCATS]
# NIH Chemical Genomics Center [NCGC]
# U.S. Environmental Protection Agency [EPA]
# National Institutes of Environmental Health Sciences [NIEHS]
# National Toxicology Program [NTP]
# U.S. Food and Drug Administration [FDA]
# Thyrotropin-releasing hormone (TRH) receptor (TRHR) is a G-protein-coupled receptor which binds the tripeptide thyrotropin releasing hormone. TRHR is found in the brain and, when bound by TRH, acts (through phospholipase C) to increase intracellular inositol trisphosphate. It plays a crucial role in the anterior pituitary where it controls the synthesis and secretion of thyroid stimulating hormone and prolactin. The TRHR-Hek293 assay is a cell-based assay, and it has the potential to screen G protein-coupled receptors. A compound/drug can either activate (agonist) or suppress (antagonist) GPCRs that can be monitored by levels of intracellular calcium. In this assay, the Tox21 10K compound library was screened to identify potential TRHR antagonists.
# Tox21 Assay Protocol Summary:
# The TRHR-Hek293 cells were dispensed at 1500cells/4uL/well in 1536-well black-clear bottom plates using a Multidrop dispenser. After the assay plates were incubated at a 37 C/5% CO2 incubator for 18 hours, 4 uL of Dye-Loading Solution was added to each well. The plates were incubated at 37 C for 2 hours. For agonist mode, 23 nL of compounds dissolved in DMSO, positive controls or DMSO only was transferred to the assay plate by a pin tool. The fluorescence intensity in the plates was measured using FDSS 7000EX kinetic plate reader for 3 min at 1 sec intervals. For antagonist mode, 23 nL of compounds dissolved in DMSO, positive controls or DMSO only was transferred to the assay plate by a pin tool. After 5 min incubation at room temperature, 1 uL of TRH was added on the top of the cell/compound mixtures to achieve a final agonist concentration of 1 nM. The fluorescence intensity in the plates was measured using FDSS 7000EX kinetic plate reader for 3 min at 1 sec intervals. Each test compound was measured at 15 concentrations and in triplicates.
# % is set by controls: 0 for no effect and ±100 for the full control effect.
# Sequence of Thyrotropin-releasing hormone receptor (Homo sapiens) (P34981 whole entry, looked up): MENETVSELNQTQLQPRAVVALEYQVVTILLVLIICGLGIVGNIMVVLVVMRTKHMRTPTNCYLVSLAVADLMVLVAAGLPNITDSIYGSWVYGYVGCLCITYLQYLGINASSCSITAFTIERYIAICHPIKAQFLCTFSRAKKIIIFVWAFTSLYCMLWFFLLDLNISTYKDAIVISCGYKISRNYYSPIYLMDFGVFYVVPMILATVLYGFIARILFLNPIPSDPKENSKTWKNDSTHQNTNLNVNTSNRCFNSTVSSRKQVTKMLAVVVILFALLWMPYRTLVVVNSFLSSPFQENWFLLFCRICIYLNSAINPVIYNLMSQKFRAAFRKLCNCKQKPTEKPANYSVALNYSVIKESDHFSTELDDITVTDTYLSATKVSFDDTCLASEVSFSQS
row,Structure (SMILES),"activity, negative = inhibition"
1,Cc1ncc(CO)c(CN)c1O,0.8% [at 23.6 µM]
2,CNCCC(Oc1ccccc1OC)c1ccccc1 (stereo not given),-0.177% [at 23.6 µM]
3,COC(C)CCO (stereo not given),-1.48%
4,Cc1ccc([N+](=O)[O-])cc1Cl,4.38%
5,CCCC1CCC(=O)O1 (stereo not given),-0.76%
6,NS(=O)(=O)c1cc(-c2nn[nH]n2)c(NCc2cccs2)cc1Cl,-1.16% [at 23.6 µM]
7,CCCCNCCCC,12.3%
8,CCCCN1C[C@H](O)[C@@H](O)[C@H](O)[C@H]1CO,7.41% [at 23.6 µM]
9,CC(C)CC(=O)OCc1ccccc1,-1.46%
10,CO[Si](C)(C)OC,2.39%
11,Cc1c(-c2ccccc2)oc2c(C(=O)OCCN3CCCCC3)cccc2c1=O,6.82% [at 23.6 µM]
12,FC(F)(F)C(F)(F)C(F)(F)C(F)(F)C(F)(F)C(F)(F)C(F)(F)C(F)(F)Br,-2.03% [at 23.6 µM]
13,CCN(CCCc1ccccc1)CCCc1ccccc1,-4.67% [at 23.6 µM]
14,NNS(=O)(=O)c1ccc(Oc2ccc(S(=O)(=O)NN)cc2)cc1,2.06%
15,CCOC(=O)[C@H](CCc1ccccc1)N[C@@H](C)C(=O)N1Cc2cc(OC)c(OC)cc2C[C@H]1C(=O)O,0.289% [at 23.6 µM]
16,O=C(C(Cl)Cl)N1CCOC12CCCCC2,0.427%
17,O=C1Nc2ccc([N+](=O)[O-])cc2C1=O,-0.231%
18,OC[C@H]1O[C@@H](O[C@H]2[C@H](O)[C@@H](O)[C@H](O)O[C@@H]2CO)[C@H](O)[C@@H](O)[C@H]1O,-3.16%
19,CCCN(CCC)C(=O)C(CCC(=O)O)NC(=O)c1ccccc1 (stereo not given),-1.57% [at 23.6 µM]
20,O=C(CCCl)NCc1ccccc1,-0.103% [at 23.6 µM]

row,Structure (SMILES),"activity, negative = inhibition"
1,C=CC1CO1 (stereo not given),7.71%
2,OCc1ccccc1O,-11.7% [at 23.6 µM]
3,Cc1onc(-c2ccccc2)c1C(=O)Cl,-0.368% [at 23.6 µM]
4,CCN(CC)CC1CCCCN1CC(=O)N1c2ccccc2C(=O)Nc2cccnc21 (stereo not given),3.11% [at 23.6 µM]
5,CCCOCCC,-18.3%
6,OCCN(CCO)c1ccccc1,-8.43%
7,O=C1CCCCCCCCCCC(=O)OCCO1,-4.72%
8,C=O,10.7%
9,CCCCNC(=S)NCCCC,-2.3%
10,CC1=C(CC(=O)O)c2cc(F)ccc2/C1=C\c1ccc(S(C)(=O)=O)cc1,18.2% [at 23.6 µM]
11,CCC(=O)Nc1ccc(O)cc1,1.01% [at 23.6 µM]
12,Cc1cc(NS(=O)(=O)c2ccc(N)cc2)nc(C)n1,1.12% [at 23.6 µM]
13,NC/C=C/C(=O)O,0.783% [at 23.6 µM]
14,CN(C)Cc1ccccc1,0.594%
15,CC(C)(CO)[C@@H](O)C(=O)NCCC(=O)O,-0.906%
16,Oc1ccccc1C=NCc1ccccc1,2.87% [at 23.6 µM]
17,CCNCCO,-2.79%
18,CCN(CC)CCNC(=O)COc1ccc(Cl)cc1,-0.899% [at 23.6 µM]
19,CCN[C@H]1CN(CCCOC)S(=O)(=O)c2sc(S(N)(=O)=O)cc21,0.261% [at 23.6 µM]
20,C=CCCC=C,4.05%
